Data taken from PubChem BioAssay (NCATS).
Results filed as inconclusive are left out. A call without a number means that no potency is given here. Calls of active or inactive are those of the source. Calls follow the shape of the dose curve; as a rule, active = well fitted curve in the direction sought with a large enough effect; inconclusive = small, poorly fitted or top-dose-only effect, or another doubt; inactive = no such curve, though single readings can be large; an effect the other way counts as inactive or inconclusive.

What was measured:
[1] = Quantitative High-Throughput drug screen in 47 multiple myeloma cell lines against the NCATS MIPE library collection: FR4_PLB cell viability assay (AID 1918924; also: nearly all actives have a fitted effect of over 35% in size)
Summary of the method: (§1)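 Luminescent ATP measurement with CellTiter-Glo gives viability, scaled between DMSO-only wells (100%) and media-only wells (0%). Cells, 500 per well, faced library compounds for 48 hours at 37C.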

[2] = Quantitative High-Throughput drug screen in 47 multiple myeloma cell lines against the NCATS MIPE library collection: Delta47_JCRB cell viability assay (AID 1918925; also: nearly all actives have a fitted effect of over 45% in size)
Summary of the method: (§2)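 qHTS of the MIPE 4.0 collection: 500 myeloma cells/well, 48 h drug exposure at 37C in 5% CO2, then CellTiter-Glo for 5 min at room temperature before luminescence reading.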

[3] = Quantitative High-Throughput drug screen in 47 multiple myeloma cell lines against the NCATS MIPE library collection: ARP1_JJKsccF8 cell viability assay (AID 1918928; also: nearly all actives have a fitted effect of over 40% in size)
Summary of the method: (§3)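 Luminescence from CellTiter-Glo, taken after 5 min at room temperature, reports cellular ATP as viability. Cells (500 per well) had been treated 48 h at 37 °C with MIPE 4.0 compounds, scaled between DMSO and medium-only controls.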

[4] = Quantitative High-Throughput drug screen in 47 multiple myeloma cell lines against the NCATS MIPE library collection: ARD_JJKsccE7 cell viability assay (AID 1918929)
Summary of the method: as §2

[5] = Quantitative High-Throughput drug screen in 47 multiple myeloma cell lines against the NCATS MIPE library collection: KMM1_JCRB cell viability assay (AID 1918960); also: nearly all actives have a fitted effect of over 30% in size
Summary of the method: as §3

[6] = Quantitative High-Throughput drug screen in 47 multiple myeloma cell lines against the NCATS MIPE library collection: KHM11_PLB cell viability assay (AID 1918962); also: nearly all actives have a fitted effect of over 35% in size
Summary of the method: as §1

[7] = Quantitative High-Throughput drug screen in 47 multiple myeloma cell lines against the NCATS MIPE library collection: INA6_PLB cell viability assay (AID 1918965; also: nearly all actives have a fitted effect of over 55% in size)
Summary of the method: (§4)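 Steps: seed 500 cells per well; pin-transfer MIPE 4.0 library; incubate 48 h at 37C, 5% CO2, humidified; add CellTiter-Glo, 5 min room temperature; read luminescence.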

[8] = Quantitative High-Throughput drug screen in 47 multiple myeloma cell lines against the NCATS MIPE library collection: H1112_PLB cell viability assay (AID 1918967; also: nearly all actives have a fitted effect of over 30% in size)
Summary of the method: as §2

[9] = Quantitative High-Throughput drug screen in 47 multiple myeloma cell lines against the NCATS MIPE library collection: Karpas25_ECACC cell viability assay (AID 1918968; also: nearly all actives have a fitted effect of over 35% in size)
Summary of the method: as §2

[10] = Quantitative High-Throughput drug screen in 47 multiple myeloma cell lines against the NCATS MIPE library collection: EJM_DSMZ cell viability assay (AID 1918926; also: nearly all actives have a fitted effect of over 30% in size)
Summary of the method: as §2

[11] = Quantitative High-Throughput drug screen in 47 multiple myeloma cell lines against the NCATS MIPE library collection: Karpas620_DSMZ cell viability assay (AID 1918959); also: nearly all actives have a fitted effect of over 30% in size
Summary of the method: as §1

[12] = Quantitative High-Throughput drug screen in 47 multiple myeloma cell lines against the NCATS MIPE library collection: AMO1_DSMZ cell viability assay (AID 1918927; also: nearly all actives have a fitted effect of over 30% in size)
Summary of the method: as §2

[13] = Quantitative High-Throughput drug screen in 47 multiple myeloma cell lines against the NCATS MIPE library collection: Karpas417_ECACC cell viability assay (AID 1918961); conditions: Karpas417 myeloma viability, CellTiter-Glo ATP luminescence, 48 h; viability (% of DMSO): at 45.8 µM (top of the series)
Summary of the method: as §4

[14] = Quantitative High-Throughput drug screen in 47 multiple myeloma cell lines against the NCATS MIPE library collection: JIM3_ECACC cell viability assay (AID 1918963; also: nearly all actives have a fitted effect of over 35% in size)
Summary of the method: as §1

[15] = Quantitative High-Throughput drug screen in 47 multiple myeloma cell lines against the NCATS MIPE library collection: JIM1_ECACC cell viability assay (AID 1918964)
Summary of the method: as §2

[16] = Quantitative High-Throughput drug screen in 47 multiple myeloma cell lines against the NCATS MIPE library collection: KMS27_JCRB cell viability assay (AID 1918970); conditions: KMS27 myeloma cells, CellTiter-Glo ATP viability, 48 h; viability (% of DMSO): at 45.8 µM (top of the series); also: nearly all actives have a fitted effect of over 30% in size
Summary of the method: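 KMS27_JCRB myeloma cells, 500 per well, exposed 48 h at 37 C, 5% CO2 to MIPE 4.0 compounds. Viability from ATP by CellTiter-Glo luminescence, normalized to DMSO (100%) and medium-only (0%) wells.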

[17] = Quantitative High-Throughput drug screen in 47 multiple myeloma cell lines against the NCATS MIPE library collection: JJN3_DSMZ cell viability assay (AID 1918966; also: nearly all actives have a fitted effect of over 50% in size)
Summary of the method: as §2
Potency is read from the fitted curve at half-maximal effect.

| SMILES | Potency [1] | Potency [2] | Potency [3] | Potency [4] | Potency [5] | Potency [6] | Potency [7] | Potency [8] | Potency [9] | Potency [10] | Potency [11] | Potency [12] | Potency [13] | Potency [14] | Potency [15] | Potency [16] | viability (% of DMSO) [13] | Potency [17] |
| --- | --- | --- | --- | --- | --- | --- | --- | --- | --- | --- | --- | --- | --- | --- | --- | --- | --- | --- |
| O=C1NC(=O)C(c2cnc3ccccn23)=C1c1cn2c3c(cccc13)CN(C(=O)N1CCOCC1)CC2 | 0.0053 µM (active) | 1.05 µM (active) | 0.0066 µM (active) | 0.0042 µM (active) | 13.2 µM (active) | 0.001 µM (active) | 0.001 µM (active) | 1.48 µM (active) | 0.001 µM (active) | – | – | – | – | – | – | – | – | – |
| CO[C@H]1/C=C\O[C@@]2(C)Oc3c(C)c(O)c4c(O)c(c(C=NN5CCN(C6CCCC6)CC5)c(O)c4c3C2=O)NC(=O)C(C)=CC=C[C@H](C)[C@H](O)[C@@H](C)[C@@H](O)[C@@H](C)[C@H](OC(C)=O)[C@H]1C | 0.372 µM (active) | – | 10.5 µM (active) | 1.05 µM (active) | – | – | – | 1.18 µM (active) | 0.0235 µM (active) | 0.833 µM (active) | 0.264 µM (active) | – | – | – | – | – | – | – |
| O=C(O)c1nc(=O)[nH]c(=O)[nH]1 | inactive | – | inactive | inactive | inactive | inactive | inactive | inactive | inactive | inactive | inactive | inactive | – | – | – | – | – | – |
| CCC=CC[C@H]1C(=O)CC[C@@H]1CC(=O)OC | inactive | – | inactive | inactive | inactive | – | inactive | inactive | inactive | inactive | inactive | inactive | inactive | inactive | inactive | inactive | – | – |
| CCCC1OC2C[C@@H]3[C@H]4CCC5=CC(=O)C=C[C@]5(C)[C@H]4C(O)C[C@]3(C)[C@]2(C(=O)CO)O1 (stereo partly drawn) | inactive | – | 0.469 µM (active) | – | – | – | inactive | inactive | 0.0132 µM (active) | 11.8 µM (active) | inactive | inactive | – | – | – | – | – | – |
| CC(C)c1onc(-c2c(Cl)cccc2Cl)c1COc1ccc(C=Cc2cccc(C(=O)O)c2)c(Cl)c1 | inactive | – | inactive | – | inactive | – | inactive | inactive | – | inactive | inactive | inactive | – | – | inactive | inactive | – | – |
| O=C(NCCCCN1CCOCC1)c1cc2ccccc2o1 | inactive | – | inactive | inactive | inactive | inactive | – | inactive | – | inactive | inactive | – | – | inactive | – | inactive | 159% (active) | inactive |
| OC[C@H]1O[C@@H](OCCc2ccc(O)cc2)[C@H](O)[C@@H](O)[C@H]1O | inactive | – | – | – | inactive | inactive | – | – | – | inactive | inactive | inactive | – | inactive | inactive | inactive | – | – |
| CN1CCN(c2ncc(-c3cc(Cl)cc(Cl)c3Cl)c(N)n2)CC1 | inactive | 23.5 µM (active) | inactive | inactive | – | – | 13.2 µM (active) | – | – | – | 20.9 µM (active) | – | – | inactive | 23.5 µM (active) | – | – | – |
| O=C1Nc2ccc(I)cc2C1=Cc1cc(Br)c(O)c(Br)c1 | inactive | – | – | – | – | – | 2.96 µM (active) | – | 14.8 µM (active) | inactive | 14.8 µM (active) | 16.6 µM (active) | – | – | – | – | – | – |
| COc1ccc2nc3cc(Cl)ccc3c(Nc3cc(CN4CCCC4)c(O)c(CN4CCCC4)c3)c2n1 | 23.5 µM (active) | 16.6 µM (active) | 29.6 µM (active) | – | – | 20.9 µM (active) | 7.43 µM (active) | 18.7 µM (active) | 14.8 µM (active) | – | – | – | – | – | – | – | – | – |
| O=C(O)C1=CC(O)C(O)[C@H](O)C1 (stereo partly drawn) | inactive | – | – | inactive | inactive | – | inactive | inactive | inactive | inactive | inactive | inactive | – | inactive | – | inactive | – | – |
| CCOC(=O)[C@@H](N)CCC(=O)N[C@@H](CSCc1ccccc1)C(=O)N[C@@H](C(=O)OCC)c1ccccc1 | inactive | 26.4 µM (active) | inactive | – | – | – | 18.7 µM (active) | – | 23.5 µM (active) | – | 14.8 µM (active) | – | – | – | – | 23.5 µM (active) | – | 26.4 µM (active) |
| O=C(O)c1ccc(O)c2ncc(N3CCOCC3)cc12 | inactive | – | – | – | – | inactive | inactive | – | 18.7 µM (active) | inactive | 18.7 µM (active) | 20.9 µM (active) | – | 18.7 µM (active) | 20.9 µM (active) | 23.5 µM (active) | – | – |
| O=C(O)C1=CO[C@@H](O[C@@H]2O[C@H](CO)[C@H](O)[C@H](O)[C@H]2O)[C@@H]2C(CO)=CC[C@H]12 | inactive | – | inactive | inactive | – | – | – | inactive | inactive | 5.9 µM (active) | – | inactive | inactive | inactive | – | inactive | – | – |
| CN[C@@H]1[C@@H](O)[C@@H](O[C@@H]2[C@@H](O)[C@H](O[C@H]3O[C@H](CN)[C@@H](O)[C@H](O)[C@@H]3O)[C@@H](N)C[C@@H]2NC(=O)[C@@H](O)CN)OC[C@]1(C)O | inactive | – | – | inactive | inactive | – | inactive | – | – | inactive | inactive | inactive | inactive | – | inactive | – | – | – |
| C[C@H]1[C@H](O)O[C@@H]2O[C@@]3(C)CC[C@@H]4[C@H](C)CC[C@@H]1[C@@]24OO3 | 6.62 µM (active) | 5.9 µM (active) | 1.66 µM (active) | – | – | – | 1.66 µM (active) | 16.6 µM (active) | 1.66 µM (active) | – | 5.26 µM (active) | – | 2.09 µM (active) | – | – | 13.2 µM (active) | – | – |
